# Experimental data as given in PubChem BioAssay AID504376 (National Center for Advancing Translational Sciences (NCATS), 2011).
# Active and inactive are the calls of the source. How the calls were made is not given here.
# Experiment: Clonogenic survival assay for Identifying a Potential Treatment of Ataxia-Telangiectasia:SAR for Probe
# Conditions: ATM-null F2111 fibroblasts, NCS clonogenic survival, 14 d
# From the text: NIH Chemical Genomics Center [NCGC] NIH Molecular Libraries Probe Centers Network [MLPCN] MLPCN Grant: MH089030-01 Assay Submitter (PI): Wei Zheng and Yosef Shiloh Ataxia-telangiectasia (A-T) is a devastating and progressive disease for which, there is no cure. Although A-T is a multisystem disease, it is stereotyped characterized by its neurological symptoms such as truncal ataxia, due to cerebellar cortical degeneration of the Purkinje and granule cells. Other symptoms of A-T are telangiectasias (dilated blood vessels), primary immunodeficiency, marked sensitivity to ionizing radiation (IR), chromosomal instability and predisposition to cancer. The underlying genetic cause of A-T is null mutations in the ATM (A-T mutated) gene. ATM is a nuclear serine/threonine kinase that functions as a master regulator of the cellular responses to double strand breaks (DSBs) in the DNA. Upon activation by DSBs, ATM phosphorylates a plethora of downstream targets, including KAP-1 on […]. KAP-1 phosphorylation occurs shortly in response to DSBs and mediates global chromatin relaxation, which facilitates DSB repair. To screen for small molecules that will compensate for the loss of ATM in cells derived from A-T patients, we monitored KAP-1 phosphorylation as a readout for ATM-like activity using an AlphaLISA assay. Active compounds should protect the A-T cells from the damage by NCS treatment and form normal colonies.
# ATM null (F2111) cells are treated with various doses of the radiomimetic drug neocarzinostatin (NCS) and plated at densities of 200-5000 cells/[…]. 24 hr later the cells were either treated or not treated with Rottlerin, and 30 min later NCS was added for an additional 30 minutes. Then the medium was replaced with fresh medium and plates were incubated for 14 days until colonies could be visualized. After fourteen days, the cultures are fixed and stained and colonies scored manually. Colony survival in absence of NCS was normalized to 100% survival for each compound concentration.
smiles,measurement,setting,value
CC(=O)c1c(O)c(C)c(O)c(Cc2c(O)c3c(c(C(=O)/C=C/c4ccccc4)c2O)OC(C)(C)C=C3)c1O,survival,"at 30 µM, stronger effect = higher value",43% (active)
same,survival,"measured here: 10 ng/ml NCS, no compound",35%
same,survival,"measured here: 20 ng/ml NCS, at 30 µM, stronger effect = higher value",33%
same,survival,"measured here: 40 ng/ml NCS, at 30 µM, stronger effect = higher value",15%
